Laboratory results taken from the supplement of paper PMC4840960.
Where a name gives a salt, the structure may show the parent alone. ± gives the standard deviation of the averaged measurements.

How the values were obtained:
[1] = tested on: E18 rat cortical neuron-glia co-culture; assay: fiber score / MBP score (myelination specific beyond OL differentiation) (ratio); higher = more myelination-specific MBP alignment; conditions: treatment time: 8 days (DIV5-DIV13)
Summary of the method: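 Papain-dissociated primary E18 rat cortical co-cultures, plated at 20,000 cells/well on poly-d-lysine/laminin 96-well plates, were exposed to library compounds at 1 or 5 µM in myelination medium between DIV5 and DIV13. Following fixation in 4 % paraformaldehyde, cultures were stained for MBP, Olig2 and DAPI, and four 10X fields per well were analysed in duplicate wells. Values are the ratio of fiber score (continuous MBP fiber length per Olig2+ nucleus) to MBP score (thresholded MBP area × intensity per Olig2+ nucleus).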

[2] = tested on: E18 rat cortical neuron-glia co-culture; assay: myelination (MBP fiber length per Olig2+ nucleus), % of 1 µM DAPT response (DMSO = 0) (% of DAPT); higher = more myelination, active = 50 or more; conditions: treatment time: 8 days (DIV5-DIV13)
Summary of the method: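 Myelination, expressed as continuous straight MBP fiber length per Olig2+ nucleus, was normalised to 0.1 % DMSO as 0 and a 1 µM positive control as 100. The cultures were primary E18 rat cortical co-cultures dissociated with papain and plated at 20,000 cells/well on poly-d-lysine/laminin-coated 96-well plates. They received library compounds at 1 or 5 µM in myelination medium between DIV5 and DIV13. Analysis covered four 10X fields per well in duplicate wells after 4 % paraformaldehyde fixation and immunostaining for MBP and Olig2 with DAPI.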

Row | SMILES | fiber score / MBP score ([1]; 1 µM) | fiber score / MBP score ([1]; 5 µM) | myelination ([2]; 1 µM) | myelination ([2]; 5 µM)
1 | Cc1sc(N)c(C(=O)c2cccc(C(F)(F)F)c2)c1C | 0.681 | 0.698 | -18.7 (inactive) | -12 (inactive)
2 | N=C(N)N [Guanidine] | 0.765 | 0.71 | -7.42 (inactive) | -8.57 (inactive)
3 | CC(=O)O[C@]1(C(C)=O)CC[C@H]2[C@@H]3C=C(C)C4=CC(=O)CC[C@]4(C)[C@H]3CC[C@@]21C [Megestrol acetate] | 0.588 | 0.795 | -33.5 (inactive) | -31.3 (inactive)
4 | Oc1ncnc2[nH]ncc12 [Allopurinol] | 1.01 | 0.903 | 6.93 (inactive) | -0.27 (inactive)
5 | CCCC(=O)Nc1ccc(OCC(O)CNC(C)C)c(C(C)=O)c1 (configuration not stated) [Acebutolol] | 0.757 | 0.796 | -40.3 (inactive) | -32.5 (inactive)
6 | CCCCC(=O)N(Cc1ccc(-c2ccccc2-c2nnn[nH]2)cc1)[C@H](C(=O)O)C(C)C [Valsartan] | 0.885 | 0.655 | -7.17 (inactive) | -17.4 (inactive)
7 | O=C1CN2Cc3c(ccc(Cl)c3Cl)N=C2N1 [Anagrelide hydrochloride] | 0.9 | 0.706 | -1.07 (inactive) | -10 (inactive)
8 | CCCCNC(=O)NS(=O)(=O)c1ccc(C)cc1 [Tolbutamide] | 0.923 | 0.898 | -1.85 (inactive) | -4.03 (inactive)
9 | O=C(NCCN1CCOCC1)c1ccc(Cl)cc1 [Moclobemide] | 0.601 | 0.881 | -22.1 (inactive) | -5.22 (inactive)
10 | O=C1Nc2ccc(Cl)cc2[C@@](C#CC2CC2)(C(F)(F)F)O1 [Efavirenz] | 0.744 | 0.712 | -8.9 (inactive) | 11.1 (inactive)
11 | CC1=C(/C=C/C(C)=C/C=C/C(C)=C\C(=O)O)C(C)(C)CCC1 [Isotretinoin] | 0.294 | 0.414 | -16.1 (inactive) | -11.8 (inactive)
12 | CCOC(=O)[C@@]1(CCCCCCOc2ccc(Cl)cc2)CO1 [Etomoxir] | 0.693 | 0.645 | -31 (inactive) | -26.2 (inactive)
13 | CCC(C)(C)C(=O)O[C@H]1C[C@@H](C)C=C2C=C[C@H](C)[C@H](CC[C@@H]3C[C@@H](O)CC(=O)O3)[C@H]21 [Simvastatin] | 1.17 | 3.15 | -17.5 (inactive) | 30 (inactive)
14 | CC(N)C12CC3CC(CC(C3)C1)C2 (configuration not stated) [Rimantadine] | 0.962 | 0.737 | 28.7 (inactive) | 62.2
15 | CC(COc1ccccc1)N(CCCl)Cc1ccccc1 (configuration not stated) [Phenoxybenzamine] | 0.774 | 0.918 | -14.4 (inactive) | 0.385 (inactive)
16 | c1ccc2c(c1)CCCC2C1=NCCN1 (configuration not stated) [Tyzine] | 0.783 | 0.873 | -6.18 (inactive) | -2.07 (inactive)
17 | CN(C)[C@@H]1C(O)=C(C(=O)NCN2CCCC2)C(=O)[C@@]2(O)C(O)=C3C(=O)c4c(O)cccc4[C@@](C)(O)[C@H]3C[C@@H]12 [Rolitetracycline] | 0.779 | 0.832 | -9.77 (inactive) | -5.55 (inactive)
18 | CC1=C(CC(=O)O)c2cc(F)ccc2/C1=C\c1ccc([S+](C)[O-])cc1 (configuration not stated) [Sulindac] | 0.97 | 0.594 | -5.43 (inactive) | -16.6 (inactive)
19 | CC(C)Cc1ccc(C(C)C(=O)O)cc1 (configuration not stated) [Ibuprofen] | 0.67 | 0.833 | -7.57 (inactive) | -2.85 (inactive)
20 | Nc1c2c(nc3c1CCC3)CCCC2 [Amiridine] | 0.702 | 0.8 | -26.8 (inactive) | -17.6 (inactive)
21 | O=C(c1ccccc1)c1ccc2n1CCC2C(=O)O (configuration not stated) [Ketorolac] | 0.853 | 1.12 | -4.81 (inactive) | 2.63 (inactive)
22 | c1ccc2c(CC3=NCCN3)cccc2c1 [Naphazoline] | 1.1 | 1.06 | 13.7 (inactive) | 14 (inactive)
23 | CCOC(=O)OC(C)OC1=C(C(=O)Nc2ccccn2)N(C)S(=O)(=O)c2ccccc21 (configuration not stated) [Ampiroxicam] | 0.796 | 1.01 | -15.1 (inactive) | -4.42 (inactive)
24 | NS(=O)(=O)c1cc2c(cc1C(F)(F)F)NC(Cc1ccccc1)NS2(=O)=O (configuration not stated) [Bendroflumethiazide] | 0.474 | 0.559 | -24.6 (inactive) | -27.7 (inactive)
25 | COc1ccc(-c2oc3c(CC=C(C)C)c(O[C@@H]4O[C@H](CO)[C@@H](O)[C@H](O)[C@H]4O)cc(O)c3c(=O)c2O[C@@H]2O[C@@H](C)[C@H](O)[C@@H](O)[C@H]2O)cc1 [Icariin] | 0.673 | 0.958 | -14.4 (inactive) | -5.53 (inactive)
26 | CN[C@H]1CC[C@@H](c2ccc(Cl)c(Cl)c2)c2ccccc21 [Sertraline] | 0.689 ± 0.18 | 3.18 | -5.38 (inactive) | -24.9 (inactive)
27 | CN(C)c1ccc(O)c2c1C[C@H]1C[C@H]3[C@H](N(C)C)C(O)=C(C(N)=O)C(=O)[C@@]3(O)C(O)=C1C2=O [Minocycline] | 0.788 | 0.583 | -6.54 (inactive) | -5.86 (inactive)

Row | SMILES | fiber score / MBP score ([1]; 1 µM) | fiber score / MBP score ([1]; 5 µM) | myelination ([2]; 1 µM) | myelination ([2]; 5 µM)
28 | CC(=O)OCC(=O)[C@@]12OC3(CCCC3)O[C@@H]1C[C@H]1[C@@H]3CCC4=CC(=O)C=C[C@]4(C)[C@@]3(F)[C@@H](O)C[C@@]12C [Amcinonide] | 0.868 | 0.784 | -11.8 (inactive) | -42.6 (inactive)
29 | Cc1nccn1CC1CCc2c(c3ccccc3n2C)C1=O (configuration not stated) [Ondansetron] | 0.73 ± 0.022 | 0.404 ± 0.053 | -25.6 (inactive) | -35.8 (inactive)
30 | O=C(C1CCCCC1)N1CC(=O)N2CCc3ccccc3C2C1 (configuration not stated) [Praziquantel] | 1.03 | 0.947 | 7.75 (inactive) | -1.87 (inactive)
31 | O=C(O)CCc1nc(-c2ccccc2)c(-c2ccccc2)o1 [Oxaprozin] | 0.677 | 0.752 | -17 (inactive) | -14 (inactive)
32 | CO[C@@]1(NC(=O)Cc2cccs2)C(=O)N2C(C(=O)O)=C(COC(N)=O)CS[C@@H]21 [Cefoxitin] | 0.901 | 0.686 | -5.64 (inactive) | -13.8 (inactive)
33 | O=C1Nc2ccccc2/C1=C1/Nc2ccccc2C1=O [Indirubin] | 0.896 | 0.71 | -4.48 (inactive) | -14.5 (inactive)
34 | C[C@@](Cc1ccc(O)c(O)c1)(NN)C(=O)O [Carbidopa] | 0.917 | 0.776 | -3.67 (inactive) | -7.64 (inactive)
35 | Cc1ccc(-c2cc(C(F)(F)F)nn2-c2ccc(S(N)(=O)=O)cc2)cc1 [Celecoxib] | 0.757 | 1.01 | -5.22 (inactive) | -0.0582 (inactive)
36 | O=[N+]([O-])c1cccc2cn[nH]c12 [7-Nitroindazole] | 0.691 | 0.753 | -9.77 (inactive) | -5.65 (inactive)
37 | Cc1cccc(Nc2ccccc2C(=O)O)c1C [Mefenamic Acid] | 0.791 | 1.3 | -6.36 (inactive) | 38.7 (inactive)
38 | O=C1c2c(O)cc(O)cc2O[C@H](c2ccc(O)c(O)c2)[C@H]1O [Distylin] | 0.8 | 1.16 | -6.73 (inactive) | 0.864 (inactive)
39 | S=c1[nH]cnc2nc[nH]c12 [Mercaptopurine] | 0.858 | 0.41 | -32.7 (inactive) | -50.2 (inactive)
40 | CCCNC(=O)NS(=O)(=O)c1ccc(Cl)cc1 [Chlorpropamide] | 0.614 | 1.05 | -30.5 (inactive) | -5.62 (inactive)
41 | C[C@]12CCC(=O)C=C1CC[C@@H]1[C@@H]2[C@@H](O)C[C@@]2(C)[C@H]1CC[C@]2(O)C(=O)CO [Hydrocortisone] | 0.712 ± 0.026 | 0.656 ± 0.11 | -10.9 (inactive) | -10.2 (inactive)
42 | NS(=O)(=O)Cc1noc2ccccc12 [Zonisamide] | 0.789 | 0.799 | -33.9 (inactive) | -30.8 (inactive)
43 | Cc1ncc([N+](=O)[O-])n1CC(C)O (configuration not stated) [Secnidazole] | 0.462 | 0.618 | -31.6 (inactive) | -18.7 (inactive)
44 | COc1cc(C)nc(-n2nc(C)cc2OC)n1 [Epirizole] | 0.549 | 0.623 | -20.5 (inactive) | -13.2 (inactive)
45 | CN(Cc1cnc2nc(N)nc(N)c2n1)c1ccc(C(=O)N[C@@H](CCC(=O)O)C(=O)O)cc1 [Methotrexate] | 1.06 | 1.53 | -20.4 (inactive) | 195 (active)
46 | CN/C(=N\CCSCc1nc[nH]c1C)NC#N [Cimetidine] | 0.731 | 0.823 | -12.1 (inactive) | -6.66 (inactive)
47 | CCc1oc2ccccc2c1C(=O)c1cc(Br)c(O)c(Br)c1 [Benzbromarone] | 0.764 | 0.919 | -8.31 (inactive) | -9.52 (inactive)
48 | CC1(C)S[C@@H]2[C@H](NC(=O)Cc3ccccc3)C(=O)N2[C@H]1C(=O)O [Penicillin G] | 0.898 | 1.19 | 12.3 (inactive) | 4.95 (inactive)
49 | Cc1ccccc1C(OCCN(C)C)c1ccccc1 (configuration not stated) [Orphenadrine] | 0.693 ± 0.21 | 0.896 ± 0.071 | -7.59 (inactive) | -2.71 (inactive)
50 | CC(=O)SCC(Cc1ccccc1)C(=O)NCC(=O)OCc1ccccc1 (configuration not stated) [Racecadotril] | 0.715 | 0.943 | -48.7 (inactive) | -8.19 (inactive)
51 | O=C(O)CCNC(=O)c1ccc(/N=N/c2ccc(O)c(C(=O)O)c2)cc1 [Balsalazide] | 0.862 | 0.833 | -5.47 (inactive) | -9.22 (inactive)
52 | NC(=O)N1c2ccccc2CC(=O)c2ccccc21 [Oxcarbazepine] | 1.02 | 1.17 | 3.46 (inactive) | 196
53 | C[C@]12CC[C@@H]3c4ccc(O)cc4CC[C@H]3[C@@H]1CC[C@@H]2O [Estradiol] | 0.747 | 0.62 | -24.6 (inactive) | -35.3 (inactive)
